Experimental data from PubChem BioAssay.
Activity calls are given as the source filed them.

Key:
[1] = optical density shifts of acrAB sulA E. coli – strain DRC41, OD650, 48 h, E. coli filamentation inducer project, primary screen (AID 1152); conditions: higher = more signal, called active from +8 up or from −8 down;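 note: E. coli MC1000 strain DRC41 lacking acrAB efflux pump and sulA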
[2] = probe aLefty1 binding on compound microarray – biochemical, small-molecule microarray, 635/667 nm fluorescence, primary screen (AID 1153); conditions: higher = more signal;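 note: score merges spot fluorescence with signal-to-noise ratio from the scanned slide images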
[3] = plasmodial surface anion channel blockers, osmotic lysis – cell-based, P. falciparum Indochina, OD700, 1 h, primary screen (AID 1154); conditions: P. falciparum Indochina infected RBC osmotic lysis, higher = more signal, called active from +8 up or from −8 down
[4] = plasmodial surface anion channel blockers, osmotic lysis – cell-based, P. falciparum Indochina, OD700, 2 h, primary screen (AID 1155);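 note: lysis reports solute entry through the parasite surface anion channel PSAC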; conditions: P. falciparum Indochina infected erythrocytes, higher = more signal, called active from +8 up or from −8 down
[5] = changes in parasitized red cell lysis, either direction – P. falciparum Indochina, OD700, 3 h, PSAC antagonist project, primary screen (AID 1156); conditions: P. falciparum-infected erythrocytes, osmotic lysis, higher = more signal, called active from +8 up or from −8 down
[6] = plasmodial surface anion channel blockers, osmotic lysis – cell-based, P. falciparum Indochina, OD700, 18 h, primary screen (AID 1157); conditions: P. falciparum Indochina infected erythrocytes, osmotic lysis OD700, 18 h; higher = more signal, called active from +8 up or from −8 down
[7] = S6 kinase pathway phospho-S6 level changes – cell-based, A549, cytoblot, luminescence, serum-stimulated, primary screen (AID 1158); conditions: 5 h, higher = more signal;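 note: serum-stimulated A549 lung adenocarcinoma cells; signal is phosphorylated S6 detected by cytoblot immunostaining with HRP secondary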
[8] = molecular target: NADPH oxidase 2 (Homo sapiens) (UniProt P04839); assay: compounds shifting NOX2 Amplex Red fluorescence – cell-based, HEK293-NOX2, PMA-stimulated, NOX inhibitor project, primary screen (AID 1159); conditions: 45 min, higher = more signal, called active from +8 up or from −8 down; note: test concentration not given here
[9] = molecular target: NADPH oxidase 4 (Homo sapiens) (UniProt Q9NPH5); assay: compounds shifting NOX4 Amplex Red fluorescence – cell-based, HEK293-NOX4, tetracycline-induced, NOX inhibitor project, primary screen (AID 1160); conditions: HEK293-NOX4, Amplex Red H2O2 fluorescence, 45 min; higher = more signal, called active from +8 up or from −8 down
[10] = molecular target: NADPH oxidase 5 (Homo sapiens) (UniProt Q96PH1); assay: compounds shifting NOX5 Amplex Red fluorescence – cell-based, HEK293-NOX5, NOX inhibitor project, primary screen (AID 1161); conditions: HEK293-NOX5, ionomycin, 45 min, higher = more signal
Sequence of NADPH oxidase 5 (Homo sapiens) (Q96PH1 whole entry, looked up): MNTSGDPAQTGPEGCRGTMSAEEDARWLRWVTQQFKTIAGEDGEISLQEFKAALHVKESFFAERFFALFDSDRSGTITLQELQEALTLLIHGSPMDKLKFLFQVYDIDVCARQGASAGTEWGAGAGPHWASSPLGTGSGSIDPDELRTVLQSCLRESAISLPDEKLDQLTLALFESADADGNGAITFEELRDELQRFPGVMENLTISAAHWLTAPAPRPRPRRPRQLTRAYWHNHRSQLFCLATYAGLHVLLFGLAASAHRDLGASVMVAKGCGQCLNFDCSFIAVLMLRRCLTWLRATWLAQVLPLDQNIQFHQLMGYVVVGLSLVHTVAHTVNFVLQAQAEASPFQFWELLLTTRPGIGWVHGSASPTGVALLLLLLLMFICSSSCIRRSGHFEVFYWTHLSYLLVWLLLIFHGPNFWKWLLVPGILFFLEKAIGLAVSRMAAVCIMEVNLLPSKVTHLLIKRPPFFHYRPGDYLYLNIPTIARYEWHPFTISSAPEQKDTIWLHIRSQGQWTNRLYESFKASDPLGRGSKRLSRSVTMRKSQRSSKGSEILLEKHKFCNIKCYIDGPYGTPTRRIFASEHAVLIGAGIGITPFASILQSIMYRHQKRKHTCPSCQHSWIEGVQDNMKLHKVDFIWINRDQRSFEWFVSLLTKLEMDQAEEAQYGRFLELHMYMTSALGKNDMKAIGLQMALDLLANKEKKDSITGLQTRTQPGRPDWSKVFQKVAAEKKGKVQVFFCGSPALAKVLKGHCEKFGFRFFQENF

Sequence of NADPH oxidase 2 (Homo sapiens) (P04839 whole entry, looked up): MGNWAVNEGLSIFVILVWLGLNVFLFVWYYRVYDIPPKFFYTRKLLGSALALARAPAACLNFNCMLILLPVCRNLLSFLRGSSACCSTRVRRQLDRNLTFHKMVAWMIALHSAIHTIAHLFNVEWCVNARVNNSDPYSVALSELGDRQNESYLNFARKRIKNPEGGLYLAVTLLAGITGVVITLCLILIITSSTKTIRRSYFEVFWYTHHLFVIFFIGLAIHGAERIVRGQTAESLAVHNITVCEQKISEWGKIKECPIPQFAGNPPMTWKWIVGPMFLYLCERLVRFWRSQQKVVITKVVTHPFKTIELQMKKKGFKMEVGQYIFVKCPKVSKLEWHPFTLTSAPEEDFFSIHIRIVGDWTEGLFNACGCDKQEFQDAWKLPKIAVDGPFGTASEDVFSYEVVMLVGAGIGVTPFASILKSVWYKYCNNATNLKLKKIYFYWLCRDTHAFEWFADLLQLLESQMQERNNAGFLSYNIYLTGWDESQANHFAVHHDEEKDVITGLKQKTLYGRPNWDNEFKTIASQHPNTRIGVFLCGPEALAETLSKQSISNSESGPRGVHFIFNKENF
Sequence of NADPH oxidase 4 (Homo sapiens) (Q9NPH5 whole entry, looked up): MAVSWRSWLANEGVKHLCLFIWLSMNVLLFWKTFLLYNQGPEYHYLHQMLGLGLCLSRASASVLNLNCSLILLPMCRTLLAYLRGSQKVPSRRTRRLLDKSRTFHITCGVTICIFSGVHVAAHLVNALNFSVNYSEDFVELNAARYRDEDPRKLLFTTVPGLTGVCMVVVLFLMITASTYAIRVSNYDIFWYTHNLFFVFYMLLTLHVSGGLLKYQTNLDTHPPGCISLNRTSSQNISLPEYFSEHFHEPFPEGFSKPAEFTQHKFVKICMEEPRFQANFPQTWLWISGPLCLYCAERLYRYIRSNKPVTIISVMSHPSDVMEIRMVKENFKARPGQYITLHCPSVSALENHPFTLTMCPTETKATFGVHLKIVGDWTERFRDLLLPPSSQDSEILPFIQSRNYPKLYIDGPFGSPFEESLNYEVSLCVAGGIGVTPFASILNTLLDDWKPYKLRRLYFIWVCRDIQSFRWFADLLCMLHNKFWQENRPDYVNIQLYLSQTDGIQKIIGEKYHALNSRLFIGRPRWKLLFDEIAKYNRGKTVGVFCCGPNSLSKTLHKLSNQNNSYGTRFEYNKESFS

Structure (SMILES)	z-score [1]	composite z-score [2]	z-score [3]	z-score [4]	z-score [5]	z-score [6]	z-score [7]	z-score [8]	z-score [9]	z-score [10]
COC(=O)[C@]1(Cc2ccccc2N=[N+]=[N-])N=C(c2ccc(OCCCO)cc2)O[C@@H]1c1ccccc1	0.738 (inactive)	-0.111	28.2 (active)	27.2 (active)	1.06 (inactive)	7.41 (inactive)	0.777	-1.49 (inactive)	-0.013 (inactive)	-1.12
NC(=O)NCC#Cc1ccc2c(c1)[C@]1(C(=O)N2)[C@H](c2ccc(O)cc2)N2[C@H](c3ccccc3)[C@H](c3ccccc3)OC(=O)[C@H]2[C@@H]1C(=O)NC[C@H](O)c1ccccc1	0.578 (inactive)	-0.316	-0.0501 (inactive)	0.647 (inactive)	0.223 (inactive)	0.363 (inactive)	-0.328	0.251 (inactive)	-0.258 (inactive)	-0.0927
CN(C)C(=O)[C@]1(Cc2ccccc2N=[N+]=[N-])N=C(c2ccc(OCCCO)cc2)O[C@@H]1c1ccccc1CN=[N+]=[N-]	0.367 (inactive)	0.81	29.4 (active)	20 (active)	3.02 (inactive)	2.16 (inactive)	0.915	-2.57 (inactive)	-0.305 (inactive)	-1.93
O=C(N1CCOCC1)[C@@]1(CCS(=O)(=O)c2ccccc2)COC(c2ccc(OCCCO)cc2)=N1	1.04 (inactive)	-0.356	23.8 (active)	9.6 (active)	1.75 (inactive)	1.3 (inactive)	-0.713	-1.79 (inactive)	0.44 (inactive)	-0.597
Cc1ccc(N2C(=O)c3ccccc3[C@](C)(C(=O)NC(C)C)[C@@H]2c2ccc(CO)cc2)nc1	1.07 (inactive)	-0.275	0.641 (inactive)	0.414 (inactive)	0.18 (inactive)	0.232 (inactive)	0.274	0.358 (inactive)	-0.357 (inactive)	-0.363
CO[C@H]1O[C@H](CO)[C@@H](OC(=O)c2ccc(Br)cc2)[C@@H]2OC(=O)[C@H](Cc3cccc(Br)c3)C/C=C/C[C@@H](Cc3cccc(Br)c3)C(=O)O[C@@H]12	-0.681 (inactive)	0.415	1.56 (inactive)	0.624 (inactive)	-0.778 (inactive)	0.484 (inactive)	-0.0043	-0.129 (inactive)	0.211 (inactive)	0.875
Cc1ccccc1C(O)C1C=CC2C(=O)N(Cc3ccccc3)C(=O)C2N1n1cnnc1 (stereo not given)	-0.534 (inactive)	0.0722	1.4 (inactive)	1.2 (inactive)	0.341 (inactive)	0.927 (inactive)	-0.29	-0.4 (inactive)	0.1 (inactive)	0.067
O=C1N(Cc2ccccc2)c2ccccc2[C@H]2OC(c3ccc(OCCCO)cc3)=N[C@@]12CCS(=O)(=O)c1ccccc1	-0.751 (inactive)	0.396	25.3 (active)	11.8 (active)	2.9 (inactive)	1.85 (inactive)	-0.0791	-0.596 (inactive)	-0.793 (inactive)	-1.21
CC(C)[Si](C#C[Si](C(C)C)(C(C)C)C(C)C)(O[C@H](C)c1cn(Cc2cccc(Cl)c2)nn1)C(C)C	2.58 (inactive)	-0.195	1.23 (inactive)	0.881 (inactive)	-0.125 (inactive)	0.702 (inactive)	0.712	0.501 (inactive)	0.312 (inactive)	-0.162
Cc1ccccc1C(O)C1C=CC2C(=O)N(C)C(=O)C2N1Nc1ccc([N+](=O)[O-])cc1[N+](=O)[O-] (stereo not given)	-1.68 (inactive)	0.591	4.34 (inactive)	1.7 (inactive)	1.06 (inactive)	0.95 (inactive)	-1.32	-0.824 (inactive)	-1.23 (inactive)	0.487
CC(C)c1ccc(NN2C(C(O)c3cccs3)C=CC3C(=O)N(c4ccccc4)C(=O)C32)cc1 (stereo not given)	-1.5 (inactive)	0.498	3.11 (inactive)	0.962 (inactive)	0.566 (inactive)	0.899 (inactive)	-1.16	-1.11 (inactive)	-3.51 (inactive)	-2.9
C=CCOC(=O)[C@@H]1[C@H]2C(=O)O[C@H](c3ccccc3)[C@H](c3ccccc3)N2[C@H](c2ccc(OCCOC(=O)[C@@H]3C[C@@H]4C(=O)N5CCC[C@H]5C(=O)N4[C@@H]3c3cccc(OCCO)c3)cc2)[C@@]12C(=O)Nc1ccc(I)cc12	0.745 (inactive)	-0.462	3.47 (inactive)	1.87 (inactive)	3.63 (inactive)	0.938 (inactive)	0.198	1.82 (inactive)	1.64 (inactive)	1.73
CN(C)C(=O)[C@@]1(CCS(=O)(=O)c2ccccc2)N=C(c2ccc(OCCCO)cc2)O[C@H]1c1ccccc1CN=[N+]=[N-]	1.1 (inactive)	0.375	24 (active)	4.2 (inactive)	0.344 (inactive)	-0.48 (inactive)	1.12	-1.49 (inactive)	0.083 (inactive)	-0.558
